Screening data (PubChem)
The list is not random: actives were taken first. Their share in the collection is about 2.4%.
PGK inhibitor = qHTS Assay to Find Inhibitors of Phosphoglycerate Kinase | Phosphoglycerate kinase, glycosomal (Trypanosoma brucei brucei), P07378 | Potency, µM (titrated, usually from 57.5 µM), actives largely listed as inhibitors | PGK/GAPDH coupled, Kinase-Glo luminescence, 60 min | 380,000 compounds, 0.043% hits | AID 602233, 2012; further: nearly all actives have a fitted effect of over 60% in size
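Luminescent ATP detection (Kinase-Glo Plus) follows a 60-minute room-temperature incubation, with wells lacking PGK as controls. Buffer: 100 mM TEA (pH 7.6), 5 mM MgCl2, 0.01% Tween-20. Coupling enzyme GAPDH (100 nM final) supplies unstable 1,3-BPG in-well.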
Tb PFK inh = qHTS Assay to Find Inhibitors of T. brucei phosphofructokinase. ATP-dependent 6-phosphofructokinase (Trypanosoma brucei brucei), O15648. T. brucei PFK, ADP-Glo luminescence. Potency, µM (series often up to 57.5 µM), usual class: inhibitors. 330,000 compounds, 0.17% hits; further: nearly all actives have a fitted effect of over 60% in size
Target sequence (O15648 whole entry, looked up): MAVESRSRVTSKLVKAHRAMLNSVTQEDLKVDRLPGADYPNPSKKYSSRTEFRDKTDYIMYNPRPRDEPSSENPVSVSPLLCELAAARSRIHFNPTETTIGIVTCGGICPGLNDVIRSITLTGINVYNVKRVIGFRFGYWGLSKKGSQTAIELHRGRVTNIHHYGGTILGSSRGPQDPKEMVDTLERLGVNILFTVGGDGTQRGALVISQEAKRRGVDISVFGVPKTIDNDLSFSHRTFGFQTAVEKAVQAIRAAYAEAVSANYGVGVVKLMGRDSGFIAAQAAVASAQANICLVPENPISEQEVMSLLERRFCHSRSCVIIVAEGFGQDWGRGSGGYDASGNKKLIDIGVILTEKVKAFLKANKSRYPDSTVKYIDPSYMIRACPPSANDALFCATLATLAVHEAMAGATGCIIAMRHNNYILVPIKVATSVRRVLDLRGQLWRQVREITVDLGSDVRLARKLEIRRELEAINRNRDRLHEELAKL
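In TEA buffer at pH 8.0 with 5 mM MgCl2, enzyme (1.25 nM) converted F6P (0.5 mM) and ATP (0.1 mM) for 45 min at room temperature. ADP product was read by luciferase luminescence.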
ELG1 DNA repair = qHTS screen for small molecules that inhibit ELG1-dependent DNA repair in human embryonic kidney (HEK293T) cells expressing luciferase-tagged ELG1; 330,000 compounds, 2.3% hits; AID 504467, 2011; Potency, µM (series often up to 46.1 µM), usual class: inhibitors; HEK293T ELG1-luciferase reporter, luminescence, 16 h; DNA damage induced by 5-fluorouridine; further: nearly all actives have a fitted effect of over 55% in size
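In this reporter screen, reduction of luminescence relative to DMSO vehicle indicated activity. Compounds and 5-fluorouridine were added together to 2,000 cells per well, incubated for 16 hr at 37 °C, then developed with ONE-Glo.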
Rango complex inh = qHTS Assay for Inhibitors of Rango (Ran-regulated importin-beta cargo) - Importin beta complex formation; AID 540263, 2011; Potency, µM (highest dose often 92.2 µM); 340,000 compounds, 0.031% hits; Rango CFP/YFP FRET sensor + importin beta, 45 min; Importin subunit beta-1 (Homo sapiens), Q14974; calls by dose curve; further: nearly all actives have a fitted effect of over 15% in size
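FRET biosensor (snurportin 1 IBB flanked by EYFP and cerulean), 50 nM, with compound 5 min, then 0.125 microM importin beta in PBS, 1 mM DTT, 0.02% Tween-20, 0.1% BSA. CFP/YFP ratio read after 45 min at room temperature; pre-read flags interference.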
Rango dissoc inh = qHTS Assay for Inhibitors of RanGTP induced Rango (Ran-regulated importin-beta cargo) - Importin beta complex dissociation | Snurportin-1 (Homo sapiens) + GTP-binding nuclear protein Ran (Homo sapiens) + Importin … | Biochemical FRET Rango-importin beta, RanGTP-induced dissociation | Potency, µM (series often up to 46.1 µM) | 340,000 compounds, 0.071% hits; calls by dose curve; further: nearly all actives have a fitted effect of over 45% in size
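FRET read at 45 min, room temperature: inhibitors block the CFP/YFP signal rise when RanGTP (0.6 uM Ran, 2 mM GTP, 0.2 uM RCC1) frees Rango (0.1 uM) from importin beta (0.25 uM). Pre-read after 5 min compound exposure flags interference.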
PKM2 act = qHTS Assay for Activators of Human Muscle isoform 2 Pyruvate Kinase; Pyruvate kinase PKM (Homo sapiens), P14618; purified PKM2, Kinase-Glo ATP luminescence, activation; response scale: 0% is enzyme alone, no compound; Potency, µM (series often up to 57.5 µM), actives largely listed as activators; 260,000 compounds, 0.34% hits; further: nearly all actives have a fitted effect of over 55% in size
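hPK-M2, >95% pure; 0.1 mM ADP / 0.5 mM PEP final; imidazole pH7.2 buffer w/ 7 mM MgCl2, 50 mM KCl; 1 h RT; Kinase-Glo lum. Intermediate enzyme activity for dual inhibitor/activator qHTS.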
Of the large screens only hits and unclear results are named; the others gave an inactive call. Unless noted, the call rests on the fitted dose curve; in most records, active means well fitted curve in the direction sought with a large enough effect; inconclusive means small, poorly fitted or top-dose-only effect, or another doubt; inactive means no such curve, though single readings can be large; an effect the other way counts as inactive or inconclusive.

Cc1nn(Cc2ccc(C(=O)Nc3ccc(C(=O)OC(C)C)cc3)o2)c(C)c1Cl	ELG1 DNA repair 18.4µM (no result: PGK inhibitor)
Cc1ccc(C)c(CNC(=O)c2ccc3c(c2)nc2n3CCCCC2)c1	none (no result: Tb PFK inh, ELG1 DNA repair, Rango complex inh, Rango dissoc inh, PKM2 act)
O=C(Nc1cccc(-c2csc(Nc3cccc(C(F)(F)F)c3)n2)c1)c1ccccc1	ELG1 DNA repair 21µM
COc1ccc(CCNC(=O)CSc2ccc3ccccc3c2)cc1OC	none
Cc1ccc(NS(=O)(=O)c2ccc(NC(=O)C(C)Sc3ccc(Cl)cc3)cc2)c(C)c1 (stereo not drawn)	ELG1 DNA repair 21µM
Cc1ccccc1NC(=O)c1ccc(C)c(S(=O)(=O)N2CCN(C)CC2)c1	none
CCN(CC)c1nc2ccccc2nc1C(=O)Nc1cc(OC)c(OC)c(OC)c1	none (no result: Tb PFK inh, ELG1 DNA repair, Rango complex inh, Rango dissoc inh, PKM2 act)
COc1ccc(NC(=S)N2CCC(C(=O)c3ccc(OC)cc3)CC2)cc1	ELG1 DNA repair 23µM
O=S(=O)(c1ccc(NC(=S)NCCC(c2ccccc2)c2ccccc2)cc1)N1CCOCC1	ELG1 DNA repair 18µM
CCCCNc1nc(Nc2ccc(C)c(Cl)c2)c2cnn(C)c2n1	ELG1 DNA repair 18µM (no result: PKM2 act)
COc1ccc(CCN2C(=O)C(Oc3ccccc3)C2c2ccc3c(c2)OCO3)cc1 (stereo not drawn)	ELG1 DNA repair inconclusive
Cc1cccc(-c2nnn3c2nc(NCCc2ccc(S(N)(=O)=O)cc2)c2cc(Cl)ccc23)c1	none (no result: Tb PFK inh, ELG1 DNA repair, Rango complex inh, Rango dissoc inh, PKM2 act)
CCCCn1c(=O)[nH]c(=O)c2c1nc(-c1ccc(OCCC)c(OCC)c1)n2CCOC	ELG1 DNA repair 6.5µM
O=C(CCCCCn1c(=O)[nH]c2ccccc2c1=O)N1CCN(Cc2ccc3c(c2)OCO3)CC1	ELG1 DNA repair 18µM
N#CC1(NC(=O)CN2C(=O)c3ccccc3C2=O)CCCCC1	none (no result: PKM2 act)
O[C@@H]1CN(CC2CCCCC2)[C@@H](c2ccccc2)C[C@H]1n1cc(-c2ccc(F)cc2)nn1	none (no result: Tb PFK inh, ELG1 DNA repair, Rango complex inh, Rango dissoc inh, PKM2 act)
COc1ccc(S(=O)(=O)n2cnc3cc(C)c(C)cc32)cc1	ELG1 DNA repair 13µM
COc1cc(CN(C(=O)c2ccc(OC(C)C)cc2)c2ccccn2)cc(OC)c1OC	none (no result: Tb PFK inh, ELG1 DNA repair, Rango complex inh, Rango dissoc inh, PKM2 act)
COc1ccc2cc(CN(CC3CCCO3)C(=O)Nc3ccccc3)c(=O)[nH]c2c1 (stereo not drawn)	ELG1 DNA repair 18µM
COc1ccc(CCNC(=O)C(=O)NCC2OCCN2S(=O)(=O)c2ccc(Br)cc2)cc1OC (stereo not drawn)	ELG1 DNA repair 21µM
COc1ccc(N2C(=O)CC(Sc3ccccc3C(=O)O)C2=O)c([N+](=O)[O-])c1 (stereo not drawn)	PKM2 act 20µM
CC(=O)c1c(C)oc2c1C(=O)c1ccccc1C2=O	ELG1 DNA repair 12µM
c1ccc2c(c1)CCCN2c1nc(N2CCOCC2)nc(N2CCOCC2)n1	ELG1 DNA repair 8.2µM
Cc1cccc(NC(=O)N(Cc2cc3cc(C)ccc3[nH]c2=O)CC2COCCO2)c1 (stereo not drawn)	ELG1 DNA repair 12µM
Cn1c(=O)c2sccc2n2c(CCCC(=O)NCc3ccc(F)cc3)nnc12	Rango complex inh inconclusive
CC(C)(CNC(=O)CC1C(=O)NCCN1Cc1cccc(F)c1F)N1CCOCC1 (stereo not drawn)	ELG1 DNA repair inconclusive (no result: PKM2 act)
COc1ccccc1C(=O)OCc1cc(=O)n2nc(C3CC3)sc2n1	none (no result: Tb PFK inh, ELG1 DNA repair, Rango complex inh, Rango dissoc inh, PKM2 act)
C[C@@H](C(=O)NCCF)[C@H]1C[C@]1(C)[C@H](NC(=O)OCc1ccccc1)c1ccccc1	none (no result: PGK inhibitor, Tb PFK inh, ELG1 DNA repair, Rango complex inh, Rango dissoc inh)
Cc1[nH]c2ccccc2c1SCc1nnc(SCc2ccccc2)n1C	none
Cn1c(O)c(N=NC(=O)c2cccc(S(=O)(=O)N3CCCCC3)c2)c2ccccc21	ELG1 DNA repair 18µM
Cc1cccc2c(C(=O)N3CCN(c4ccccn4)CC3)cc(-c3cccc(Br)c3)nc12	ELG1 DNA repair 15µM
CCOc1cccc(CN2CCC(n3nccc3NC(=O)CCCc3ccccc3)CC2)c1	ELG1 DNA repair 6.5µM
Cn1c(N)c(C(=O)COC(=O)c2cc(-c3ccco3)nc3ccccc23)c(=O)n(C)c1=O	ELG1 DNA repair 12µM, Rango complex inh inconclusive
O=[N+]([O-])c1ccc(N2CCN(C(=S)NCc3ccc(Cl)cc3)CC2)cc1	ELG1 DNA repair 15µM, Rango complex inh inconclusive
CCc1ccc(N2CC(C(=O)Nc3ccc4c(c3)OCO4)CC2=O)cc1 (stereo not drawn)	none (no result: PKM2 act)
COc1ccccc1C=NN=C(NN=Cc1ccccc1OC)NN=Cc1ccccc1OC	none (no result: Tb PFK inh, ELG1 DNA repair, PKM2 act)
Fc1c(CSC(=S)N2CCOCC2)cccc1CSC(=S)N1CCOCC1	ELG1 DNA repair 23.1µM
COc1cc(OC)cc(C(=O)OCC(=O)NCCCc2ccccc2)c1	none (no result: PKM2 act)
Cc1ccc(-c2onc(C)c2C)cc1S(=O)(=O)Nc1cccc(Cl)c1C	none (no result: Tb PFK inh, ELG1 DNA repair, Rango complex inh, Rango dissoc inh, PKM2 act)
COc1ccc(OCc2nn3c(Cn4cnc5ccccc54)nnc3s2)cc1	ELG1 DNA repair 23µM, PKM2 act 25µM
CS(=O)(=O)c1ccc(C(=O)NCCN2C(=O)S/C(=C\c3cccnc3)C2=O)cc1[N+](=O)[O-]	ELG1 DNA repair inconclusive, PKM2 act inconclusive
COc1ccc(-c2ccc(C)cc2)cc1[C@H]1[C@@H]2C=CCC[C@@]2(C)C(=O)N1Cc1ccccc1	none
Cc1cccc(C(=O)NCCCNC(=O)c2cccnc2)c1	none
Cc1cccc(NC(=O)c2ccc(N3C(=O)C4C5C=CC(C6CC56)C4C3=O)cc2)c1 (stereo not drawn)	ELG1 DNA repair 8.2µM, Rango complex inh inconclusive
O=C(/C=C/c1cn(-c2ccccc2)nc1-c1cccnc1)N1CCCC1	ELG1 DNA repair 13µM
C#CCNC(=O)C1=C[C@H](c2coc3ccccc3c2=O)[C@@H](CCCO)[C@H](OCC)O1	none
O=C(Nc1ccc(F)cc1)c1cccc(N2C(=O)C3C4CCC(C4)C3C2=O)c1 (stereo not drawn)	ELG1 DNA repair inconclusive
CC(=O)OC(c1nc2ccccc2c(=O)n1C1CC2(OC1=O)c1ccccc1N1C(=O)C(C)(C)N(O)C12)C(C)C (stereo not drawn)	ELG1 DNA repair inconclusive
